Parameters in all cases: species or system human, MV4-11 + K-562 + COLO205 + SK-N-BE2 + OVCAR-8
One test has as its system IRAK3. Conditions: read-out: apparent Kd, n = 1.
Another test concerns MAPK8. Conditions: read-out: apparent Kd, compound concentrations: 100 nM and 1000 nM (sheet 'Samples'), n = 1.
In a further test the test system is PTK2B. Conditions: read-out: apparent Kd, compound concentrations: 100 nM and 1000 nM (sheet 'Samples'), n = 1.
A further test relates to PTK2. Conditions: read-out: apparent Kd, compound concentrations: 100 nM and 1000 nM (sheet 'Samples'), n = 1.
The test system of another test is STK16. Conditions: read-out: apparent Kd, n = 1.
In another test the test system is TEC. Conditions: read-out: apparent Kd, n = 1.
The test system of a further test is MTOR. Conditions: read-out: apparent Kd, n = 1.
Another test concerns PIK3CG. Conditions: read-out: apparent Kd, compound concentrations: 100 nM and 1000 nM (sheet 'Samples'), n = 1.
The subject of the next test is PRKAG1. Conditions: read-out: apparent Kd, n = 1.
Another test concerns STK3. Conditions: read-out: apparent Kd, compound concentrations: 100 nM and 1000 nM (sheet 'Samples'), n = 1.
A further test deals with ADRBK1. Conditions: read-out: apparent Kd, n = 1.
For another test, the system named is CDK2. Conditions: read-out: apparent Kd, n = 1.
The next test relates to CDK5. Conditions: read-out: apparent Kd, n = 1.
In a further test the test system is LIMK2. Conditions: read-out: apparent Kd, n = 1.
The test system of the next test is ADCK1. Conditions: read-out: apparent Kd, n = 1.
The test system of a further test is PYGL. Conditions: read-out: apparent Kd, n = 1.
The next test has as its system CDK1. Conditions: read-out: apparent Kd, n = 1.
In the next test the test system is TESK1. Conditions: read-out: apparent Kd, compound concentrations: 100 nM and 1000 nM (sheet 'Samples'), n = 1.
The subject of the next test is TNIK. Conditions: read-out: apparent Kd; compound concentrations: 100 nM and 1000 nM (sheet 'Samples'), CATDS: 4.94410528213204E-2; n = 1.
The next test concerns PIK3CA. Conditions: read-out: apparent Kd, n = 1.
[1] abbreviates: compound concentrations:100 nM and 1000 nM (sheet 'Samples').

Read-outs that look alike come from different tables or passages of the source.

`CNC(=O)c1ccccc1Nc1nc(Nc2cccc(CS(C)(=O)=O)c2)ncc1C.O=CO` [GSK1520489A]: the potency estimated from few doses in the test with IRAK3 (compound concentrations: 100 nM and 1000 nM (sheet 'Samples'), CATDS: 6.3642542209879499E-2) was 0.0162 µM; in the test with MAPK8 (CATDS: 1.2501380881005299E-2) it was 0.517 µM; in the test with PTK2B (CATDS: 2.8071916989063601E-2), 0.0655 µM; in the test with PTK2 (CATDS: 4.2767285410469903E-2), 0.0302 µM; with STK16 (compound concentrations: 100 nM and 1000 nM (sheet 'Samples'), CATDS: 2.3983880535388601E-2), 0.0911 µM; with TEC (compound concentrations: 100 nM and 1000 nM (sheet 'Samples'), CATDS: 7.2078436601234794E-2), 0.0135 µM.
Turning to `O=S(=O)(CCOCc1ccc(-c2ccc3ncnc(Nc4ccc(OCc5cccc(F)c5)c(Cl)c4)c3c2)o1)c1ccccc1` [GW615311X], the potency estimated from few doses was 1.54 µM in the test on MAPK8 (CATDS: 2.6376171995156399E-2); 0.527 µM in the test with MTOR (compound concentrations: 100 nM and 1000 nM (sheet 'Samples'), CATDS: 4.7570184263153799E-2); 0.992 µM in the test on PIK3CG (CATDS: 3.2678630734210498E-2); 1.45 µM in the test on PRKAG1 (compound concentrations: 100 nM and 1000 nM (sheet 'Samples'), CATDS: 2.7047929037046701E-2); 2.07 µM with STK3 (CATDS: 2.3351352966808198E-2).
Turning to `CC(=O)N1CCN(c2ccc(Nc3nccc(-c4sc(C(C)C)nc4-c4cccc(NS(=O)(=O)c5ccccc5)c4)n3)cn2)CC1` [GSK1645872A], the potency estimated from few doses with ADRBK1 (compound concentrations: 100 nM and 1000 nM (sheet 'Samples'), CATDS: 2.7359704437324502E-2) was 0.943 µM; with CDK2 (compound concentrations: 100 nM and 1000 nM (sheet 'Samples'), CATDS: 2.76064563935246E-2), 0.919 µM; in the test on CDK5 (compound concentrations: 100 nM and 1000 nM (sheet 'Samples'), CATDS: 3.88696390995786E-2) it was 0.42 µM; in the test on LIMK2 (compound concentrations: 100 nM and 1000 nM (sheet 'Samples'), CATDS: 4.5143474402307197E-2), 0.319 µM.
In the case of `Nc1nc(N)c2nc(-c3ccccc3)[nH]c2n1` [SKF-12778], the potency estimated from few doses in the test on ADCK1 (setting [1]) is 1.2 µM; with MTOR (setting [1]) it was 0.4 µM; in the test with PYGL (setting [1]), 1.64 µM; in the test on TEC (setting [1]) it was 1.16 µM.
For the molecule `CC(C)c1nc(-c2cccc(NS(=O)(=O)c3c(F)cccc3F)c2F)c(-c2ccnc(Nc3ccc(N4CCOCC4)nc3)n2)s1` [GSK2008607A], the potency estimated from few doses in the test with CDK1 (compound concentrations: 100 nM and 1000 nM (sheet 'Samples'), CATDS: 1.7444638533949799E-2) was 2.41 µM; in the test on CDK2 (compound concentrations: 100 nM and 1000 nM (sheet 'Samples'), CATDS: 2.0277618916634502E-2), 1.32 µM; with CDK5 (compound concentrations: 100 nM and 1000 nM (sheet 'Samples'), CATDS: 2.5832908266049601E-2), 0.668 µM; with LIMK2 (compound concentrations: 100 nM and 1000 nM (sheet 'Samples'), CATDS: 2.06856155254838E-2) it was 1.24 µM; with TESK1 (CATDS: 2.61955130991521E-2) it was 0.646 µM.
Take `CC(C)c1nc(-c2ccc(F)c(NS(=O)(=O)c3c(F)cccc3F)c2)c(-c2ccnc(Nc3ccc(N4CCOCC4)nc3)n2)s1` [GSK1804250A]: the potency estimated from few doses with LIMK2 (setting [1]) is 0.478 µM.
Turning to `CC(=O)N1CCN(c2ccc(Nc3nccc(-c4sc(C(C)C)nc4-c4cccc(NS(=O)(=O)c5cccc(Cl)c5)c4)n3)cn2)CC1` [GSK1660437A], the potency estimated from few doses with LIMK2 (compound concentrations: 100 nM and 1000 nM (sheet 'Samples'), CATDS: 4.7315516345464E-2) was 0.946 µM.
As to `Nc1ncc(-c2cn[nH]c2)c2scc(-c3ccc4c(c3)CCN4C(=O)Cc3ccccc3)c12` [GSK2593067A], in the test on STK3 (CATDS: 6.6601304210445203E-2), the potency estimated from few doses was 1.19 µM.
Consider `Fc1cc(Cl)ccc1Nc1ccnc2cc(-c3ccc(CN4CCOCC4)o3)ccc12` [GW560109X], for which the potency estimated from few doses with TNIK was 2.05 µM.
`CC(C)c1nc(-c2cccc(NS(=O)(=O)c3c(F)cccc3F)c2)c(-c2ccnc(Nc3ccc(N4CCOCC4)nc3)n2)s1.Cl` [GSK1723980B]: the potency estimated from few doses was 1.58 µM in the test with CDK1 (compound concentrations: 100 nM and 1000 nM (sheet 'Samples'), CATDS: 1.4820123571840101E-2); 0.614 µM in the test with CDK2 (compound concentrations: 100 nM and 1000 nM (sheet 'Samples'), CATDS: 1.87425082345213E-2); 0.35 µM with CDK5 (compound concentrations: 100 nM and 1000 nM (sheet 'Samples'), CATDS: 2.2922403030908301E-2); 0.263 µM in the test on LIMK2 (compound concentrations: 100 nM and 1000 nM (sheet 'Samples'), CATDS: 2.58899611952562E-2); 0.132 µM in the test with TESK1 (CATDS: 3.6756821103285202E-2).
On to `CN1CCN(Cc2ccc(NC(=O)Nc3ccc(N(C)c4ccnc(Nc5ccc(CS(C)(=O)=O)cc5)n4)cc3)cc2)CC1.Cl` [GW827654A], for which, in the test with ADCK1 (compound concentrations: 100 nM and 1000 nM (sheet 'Samples'), CATDS: 3.6113243316098803E-2), the potency estimated from few doses is 1.52 µM.
As to `Clc1ccc(-c2nn3ncccc3c2-c2ccnc(Nc3ccccc3)n2)cc1` [GW829055X], the potency estimated from few doses is 1.43 µM in the test on ADCK1 (compound concentrations: 100 nM and 1000 nM (sheet 'Samples'), CATDS: 3.6697893678181097E-2); 2.08 µM with ADRBK1 (compound concentrations: 100 nM and 1000 nM (sheet 'Samples'), CATDS: 3.1852234097214598E-2); 1.32 µM with PRKAG1 (compound concentrations: 100 nM and 1000 nM (sheet 'Samples'), CATDS: 3.7997381036159197E-2); 1.8 µM in the test on PYGL (compound concentrations: 100 nM and 1000 nM (sheet 'Samples'), CATDS: 3.3581254695289102E-2); 2.27 µM in the test with STK3 (CATDS: 3.09457854656708E-2).
In the case of `COc1cc(N2CCN(C(C)C)CC2)ccc1Nc1nc(Nc2cccc(F)c2C(=O)O)c2cc[nH]c2n1` [GSK1819799A], the potency estimated from few doses was 0.0849 µM in the test with MAPK8 (CATDS: 0.22198197498325201), 0.466 µM in the test with PTK2B (CATDS: 7.8469335656757594E-2) and 0.522 µM in the test with PTK2 (CATDS: 7.4046545419842305E-2).
For `COc1ccc(S(=O)(=O)NC2CCN(c3cc(C)nc(Nc4cccc(C#N)c4)n3)CC2)cc1.O=C(O)C(F)(F)F` [GSK1653539A], the potency estimated from few doses in the test with PIK3CG (CATDS: 0.32479738642046602) was 1.38 µM.
Turning to `COc1ccc(C2=C(c3cn(C)c4ccccc34)C(=O)NC2=O)cc1OC` [RO3206363-000], the potency estimated from few doses in the test with PRKAG1 (compound concentrations: 100 nM and 1000 nM (sheet 'Samples'), CATDS: 0.103334601265543) is 0.0995 µM; in the test with PYGL (compound concentrations: 100 nM and 1000 nM (sheet 'Samples'), CATDS: 3.1878798319940699E-2) it was 1.85 µM.
On to `COc1ccc(Nc2nccc(N3CCC(NC(=O)Nc4cccc(OC)c4)C3)n2)cc1` (stereo not drawn) [GSK1379742A], for which the potency estimated from few doses in the test with CDK1 (compound concentrations: 100 nM and 1000 nM (sheet 'Samples'), CATDS: 0.12045824140997501) was 1.77 µM.
Regarding `Cl.Oc1ccc2ncnc(Nc3ccc(OCc4ccccc4)cc3)c2c1` [GI262866A], in the test on STK16 (setting [1]), the potency estimated from few doses was 1.16 µM.
`COc1cc(F)c(F)c(F)c1C(=O)c1cnc(NC2CCN(S(C)(=O)=O)CC2)nc1N` [RO4600703-000]: the values for the potency estimated from few doses in the test with CDK1 (setting [1]), in the test with CDK2 (setting [1]) and in the test on CDK5 (setting [1]) were 0.368 µM, 0.0902 µM and 0.138 µM, respectively.
Regarding `COc1ccc(-c2nn3ncccc3c2-c2ccnc(Nc3ccc4c(c3)OCCO4)n2)cc1` [GW827106X], the potency estimated from few doses in the test on PIK3CA (compound concentrations: 100 nM and 1000 nM (sheet 'Samples'), CATDS: 0.187165726463497) is 0.172 µM; with PIK3CG (CATDS: 5.53437190113686E-2), 1.18 µM.
For the molecule `NS(=O)(=O)c1cccc(-c2ccc3nccc(-c4cccc(S(N)(=O)=O)c4)c3c2)c1` [GW867253X], the potency estimated from few doses with ADRBK1 (compound concentrations: 100 nM and 1000 nM (sheet 'Samples'), CATDS: 0.51630856929824398) is 1.86 µM.
In the case of `COc1ccc(C2=C(Nc3cccc(O)c3)C(=O)NC2=O)cc1` [SB-390766], the values for the potency estimated from few doses with PIK3CA (setting [1]) and in the test with STK16 (setting [1]) were 0.115 µM and 1.59 µM, respectively.
For `NC(=O)c1cccnc1COc1cc(-c2ccc(N3CCOCC3)nc2)cc2ncccc12` [BI01125081], the potency estimated from few doses was 0.577 µM with IRAK3 (setting [1]) and 1.24 µM in the test on STK16 (setting [1]).
As for `Nc1c(C(=O)c2ccccc2)cnn1-c1ccc(F)cc1` [RO1151246-000], in the test on CDK1 (setting [1]), the potency estimated from few doses was 1.88 µM.
Consider `Fc1ccc(-c2ncn(C3CCNCC3)c2-c2ccnc(Oc3ccc4c(c3)OCO4)n2)cc1` [SB-250715], for which the potency estimated from few doses was 1.85 µM in the test with ADCK1 (setting [1]), 2.15 µM in the test with ADRBK1 (setting [1]), 1.75 µM in the test with PRKAG1 (setting [1]) and 1.99 µM in the test on PYGL (setting [1]).
Regarding `COc1ccc(C2=NC(c3ccc(Cl)cc3F)C(C(=O)Nc3ccc4[nH]ncc4c3)=C(C)N2)cn1.O=C(O)C(F)(F)F` (stereo not drawn) [GSK534913A], the potency estimated from few doses in the test on ADRBK1 (setting [1]) was 0.895 µM.
